Assay results published in PubChem BioAssay (NCI).
The panel holds about 83,000 compounds, 20% with a hit somewhere; the sample as a whole holds those more often.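 In brief: 96-well plates, 48 h treatment, single concentration, percent growth endpoint.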 Activity calls are given as the source filed them. The calls were made as follows: active = growth percent below 10; inactive = the rest.

Columns and labels:
Assay in all cases: NCI-60 one-dose screen, 48 h (100 = growth as untreated, 0 = no growth, -100 = all killed)
SR leukemia = settings: 10 µM unless noted
RPMI-8226 leukemia = settings: 10 µM unless noted
OVCAR-8 ovarian = settings: 10 µM unless noted
OVCAR-5 ovarian = settings: 10 µM unless noted
OVCAR-4 ovarian = settings: 10 µM unless noted
SK-OV-3 ovarian = settings: 10 µM unless noted
IGROV1 ovarian = settings: 10 µM unless noted
OVCAR-3 ovarian = settings: 10 µM unless noted
NCI/ADR-RES ovarian = settings: 10 µM unless noted
HS 578T breast = settings: 10 µM

Measured: growth

COC(=O)c1ccc2c(C(=Nc3ccc(N(C)C(=O)CN4CCN(C)CC4)cc3)c3ccccc3)c(O)[nH]c2c1
active: SR leukemia 6.5%
inactive: RPMI-8226 leukemia 62.4% | OVCAR-8 ovarian 53.2% | OVCAR-5 ovarian 64.5% | OVCAR-4 ovarian 68.5% | SK-OV-3 ovarian 53.2% | IGROV1 ovarian 33.6% | OVCAR-3 ovarian 91.3% | NCI/ADR-RES ovarian 82.2%

ClCc1ccc(-c2ccc(Cn3cnc4nc(Cl)nc(Cl)c43)cc2)cc1
active: SR leukemia -37.1% | RPMI-8226 leukemia -55.8% | OVCAR-8 ovarian -72.1% | OVCAR-5 ovarian -11.1% | OVCAR-3 ovarian -77.6%
inactive: OVCAR-4 ovarian 46.6% | SK-OV-3 ovarian 72.5% | IGROV1 ovarian 21% | NCI/ADR-RES ovarian 24.8%

Cc1cc(Nc2ncnc3ccc(NC4=NC(C)(C)CO4)cc23)ccc1Oc1ccn2ncnc2c1
active: SR leukemia -14.4% | IGROV1 ovarian -19.6%
inactive: RPMI-8226 leukemia 24.3% | OVCAR-8 ovarian 37.3% | OVCAR-5 ovarian 14.3% | OVCAR-4 ovarian 44.2% | SK-OV-3 ovarian 14.6% | OVCAR-3 ovarian 46.8% | NCI/ADR-RES ovarian 63.3%

[2H]C1([2H])[C@H](C)O[C@H](C)C([2H])([2H])N1c1ccc(NC(=O)c2cccc(-c3ccc(OC(F)(F)F)cc3)c2C)cn1
inactive: SR leukemia 56.4% | RPMI-8226 leukemia 53.3% | OVCAR-8 ovarian 79.1% | OVCAR-5 ovarian 100% | OVCAR-4 ovarian 65.8% | SK-OV-3 ovarian 63.2% | IGROV1 ovarian 65.2% | OVCAR-3 ovarian 84.6% | NCI/ADR-RES ovarian 58.4%

CN(C)C[C@@H]1CCn2cc(c3ccccc32)C2=C(C(=O)NC2=O)c2cn(c3ccccc23)CCO1
active: SR leukemia -11.8% | RPMI-8226 leukemia -18.8% | OVCAR-8 ovarian -0.0404% | OVCAR-5 ovarian -7.31% | OVCAR-4 ovarian -45.9% | SK-OV-3 ovarian 6.11% | IGROV1 ovarian -13.1% | OVCAR-3 ovarian 1.36% | NCI/ADR-RES ovarian 6.82%

CS(=O)(=O)N1CCN(Cc2cc3nc(-c4cccc5[nH]ncc45)nc(N4CCOCC4)c3s2)CC1
inactive: SR leukemia 18.6% | RPMI-8226 leukemia 25% | OVCAR-8 ovarian 27% | OVCAR-5 ovarian 20.5% | OVCAR-4 ovarian 47.8% | OVCAR-3 ovarian 14.5% | NCI/ADR-RES ovarian 32.1%
active: SK-OV-3 ovarian -18.4% | IGROV1 ovarian -28.4%

C=CC(=O)Nc1cc2c(Nc3ccc(F)c(Cl)c3)ncnc2cc1C#CC(C)(C)N1CCN(C)CC1
active: SR leukemia -14.2% | RPMI-8226 leukemia -34.2% | OVCAR-8 ovarian -73.5% | OVCAR-5 ovarian -95.5% | OVCAR-4 ovarian -96.2% | SK-OV-3 ovarian -96.6% | IGROV1 ovarian -73.9% | OVCAR-3 ovarian -96.7% | NCI/ADR-RES ovarian -52.2%

C[C@@H]1COCCN1c1cc(C2([S@](C)(=N)=O)CC2)nc(-c2ccnc3[nH]ccc23)n1
active: SR leukemia 7.14% | SK-OV-3 ovarian 4.16%
inactive: RPMI-8226 leukemia 32.4% | OVCAR-8 ovarian 30.7% | OVCAR-5 ovarian 34.5% | OVCAR-4 ovarian 30.3% | IGROV1 ovarian 17.7% | OVCAR-3 ovarian 31.7% | NCI/ADR-RES ovarian 80.4%

Cn1cc(-c2ccc(F)c(C(F)(F)F)c2)nc1C1CCN(c2ncnc3[nH]ncc23)CC1
inactive: SR leukemia 55.4% | RPMI-8226 leukemia 82.3% | OVCAR-8 ovarian 47.8% | OVCAR-5 ovarian 85.8% | OVCAR-4 ovarian 80.4% | SK-OV-3 ovarian 55.5% | IGROV1 ovarian 55.2% | OVCAR-3 ovarian 89.6% | NCI/ADR-RES ovarian 61.2%

C=CC(=O)N1CCC[C@@H](n2nc(-c3ccc(Oc4ccccc4)cc3)c3c(N)ncnc32)C1
inactive: SR leukemia 50.3% | RPMI-8226 leukemia 42.1% | OVCAR-8 ovarian 40.1% | OVCAR-5 ovarian 81.7% | OVCAR-4 ovarian 60.6% | OVCAR-3 ovarian 66.3% | NCI/ADR-RES ovarian 46.4%
active: SK-OV-3 ovarian -2.8% | IGROV1 ovarian 7.56%

CCCNC(=O)c1cn2ncnc(Nc3cc(C(=O)NC4CC4)ccc3C)c2c1C
inactive: SR leukemia 73.6% | RPMI-8226 leukemia 75.9% | OVCAR-8 ovarian 77.8% | OVCAR-5 ovarian 17.6% | OVCAR-4 ovarian 92.1% | SK-OV-3 ovarian 70.5% | IGROV1 ovarian 42.4% | OVCAR-3 ovarian 103% | NCI/ADR-RES ovarian 66.9%

CCOc1cc2ncc(C#N)c(Nc3ccc(F)c(Cl)c3)c2cc1NC(=O)/C=C/CN(C)C
active: SR leukemia -14% | RPMI-8226 leukemia -34.6% | OVCAR-8 ovarian -7.83% | OVCAR-5 ovarian -3.14% | OVCAR-4 ovarian -61.9% | SK-OV-3 ovarian -5.87% | IGROV1 ovarian -32.1% | OVCAR-3 ovarian -82.7% | NCI/ADR-RES ovarian 6.54%

C=CC(=O)Nc1cc(Nc2nccc(-c3cn(C)c4ccccc34)n2)c(OC)cc1N(C)CCN(C)C
inactive: SK-OV-3 ovarian 15.4%
active: SR leukemia -24% | RPMI-8226 leukemia -22% | OVCAR-8 ovarian -25.4% | OVCAR-5 ovarian -56.5% | OVCAR-4 ovarian -13.5% | IGROV1 ovarian -48.8% | OVCAR-3 ovarian -55.3% | NCI/ADR-RES ovarian -38.8%

CNC(=O)c1ccc(Nc2ncc(C(F)(F)F)c(NCc3nccnc3N(C)S(C)(=O)=O)n2)cc1
inactive: NCI/ADR-RES ovarian 29.8%
active: SR leukemia -21.3% | RPMI-8226 leukemia -26.7% | OVCAR-8 ovarian -0.118% | OVCAR-5 ovarian 0.954% | OVCAR-4 ovarian 1.68% | SK-OV-3 ovarian -21.1% | IGROV1 ovarian 3.11% | OVCAR-3 ovarian 9.41%

Cc1nc(N)sc1-c1ccnc(Nc2ccc(N3CCOCC3)cc2)n1
inactive: RPMI-8226 leukemia 31.4% | OVCAR-8 ovarian 34.2% | OVCAR-5 ovarian 42.8% | OVCAR-4 ovarian 53.7% | IGROV1 ovarian 12.3% | OVCAR-3 ovarian 59.6% | NCI/ADR-RES ovarian 61.4%
active: SR leukemia 2.59% | SK-OV-3 ovarian 8.94%

O=C(O)c1ccc(Nc2ncc3c(n2)-c2ccc(Cl)cc2C(c2c(F)cccc2F)=NC3)cc1
inactive: SR leukemia 24.2% | RPMI-8226 leukemia 47.7% | OVCAR-8 ovarian 43% | OVCAR-5 ovarian 59.3% | OVCAR-4 ovarian 79.6% | SK-OV-3 ovarian 59.7% | IGROV1 ovarian 41.8% | OVCAR-3 ovarian 64.5% | NCI/ADR-RES ovarian 55.4%

CC(C)[C@@H](C)/C=C/[C@@H](C)[C@H]1CCC2=C3C=CC4=CC(=O)CC[C@]4(C)[C@H]3CC[C@@]21C
inactive: SR leukemia 70.8% | RPMI-8226 leukemia 66% | OVCAR-8 ovarian 91.1% | OVCAR-5 ovarian 105% | OVCAR-4 ovarian 101% | SK-OV-3 ovarian 105% | IGROV1 ovarian 110% | OVCAR-3 ovarian 116% | NCI/ADR-RES ovarian 101%

C[C@@H](Nc1cc(F)cc(F)c1)c1cc(C(=O)N(C)C)cc2c(=O)cc(N3CCOCC3)oc12
inactive: SR leukemia 53.5% | RPMI-8226 leukemia 84.4% | OVCAR-8 ovarian 57.9% | OVCAR-5 ovarian 54.5% | OVCAR-4 ovarian 88.2% | OVCAR-3 ovarian 40% | NCI/ADR-RES ovarian 85.4%
active: SK-OV-3 ovarian 3.43% | IGROV1 ovarian -13.3%

CN(C)CCOC(=O)Nc1nc2ccc(Sc3ccccc3)cc2[nH]1
inactive: SR leukemia 22% | RPMI-8226 leukemia 19.2% | OVCAR-8 ovarian 39.4% | OVCAR-5 ovarian 59.8% | OVCAR-4 ovarian 73.4% | SK-OV-3 ovarian 33.6% | IGROV1 ovarian 44.9% | OVCAR-3 ovarian 22.8% | NCI/ADR-RES ovarian 18.1%

COC(=O)[C@H](Cc1ccc(O)cc1)NC(=O)[C@@H](OC)[C@@H]1Cc2cc3cc(OC4CC(OC5CC(O)C(O)C(C)O5)C(O)C(C)O4)c(C)c(O)c3c(O)c2C(=O)[C@H]1OC1CC(OC2CC(OC3CC(C)(O)C(O)C(C)O3)C(O)C(C)O2)C(O)C(C)O1 (some centres not stated)
active: SR leukemia 9.7% | RPMI-8226 leukemia -5.59% | OVCAR-8 ovarian 9.74% | OVCAR-4 ovarian 7.27% | OVCAR-3 ovarian 5.52%
inactive: OVCAR-5 ovarian 10.6% | SK-OV-3 ovarian 20.7% | IGROV1 ovarian 31.2% | NCI/ADR-RES ovarian 85.6%

Cc1cn(-c2cc(NC(=O)c3ccc(C)c(Nc4nccc(-c5cccnc5)n4)c3)cc(C(F)(F)F)c2)cn1
active: SR leukemia 8.24% | IGROV1 ovarian -44.4%
inactive: RPMI-8226 leukemia 37.9% | OVCAR-8 ovarian 42.6% | OVCAR-5 ovarian 57% | OVCAR-4 ovarian 51.8% | SK-OV-3 ovarian 119% | OVCAR-3 ovarian 92.6% | NCI/ADR-RES ovarian 31.6%

N#CC[C@H](C1CCCC1)n1cc(-c2ncnc3[nH]ccc23)cn1
inactive: RPMI-8226 leukemia 81.2% | OVCAR-8 ovarian 64.4% | OVCAR-5 ovarian 50.1% | OVCAR-4 ovarian 81.5% | SK-OV-3 ovarian 38.4% | IGROV1 ovarian 38% | OVCAR-3 ovarian 83% | NCI/ADR-RES ovarian 87.9%
active: SR leukemia 2.14%

COC(=O)c1[nH]cnc1/N=N/N(C)CCO
active: HS 578T breast -26.7%
inactive: SR leukemia 75.4% | OVCAR-8 ovarian 109% | OVCAR-5 ovarian 92.9% | OVCAR-4 ovarian 105% | SK-OV-3 ovarian 98.3% | IGROV1 ovarian 109% | OVCAR-3 ovarian 99% | NCI/ADR-RES ovarian 95.9%

O=C(Nc1ccc(C(=O)Nc2ccc(C3=NCCCN3)cc2)cc1)Nc1ccc(C2=NCCCN2)cc1
inactive: SR leukemia 44.5% | OVCAR-8 ovarian 57.4% | OVCAR-5 ovarian 93.2% | OVCAR-4 ovarian 65.5% | SK-OV-3 ovarian 97.8% | IGROV1 ovarian 99.7% | OVCAR-3 ovarian 103% | HS 578T breast 91.3% | NCI/ADR-RES ovarian 86.5%

CCOC(=O)Sc1ncnc2nc[nH]c12
inactive: OVCAR-8 ovarian 18.5% | OVCAR-5 ovarian 47.2% | OVCAR-4 ovarian 35.1% | SK-OV-3 ovarian 23.9% | IGROV1 ovarian 45.1% | OVCAR-3 ovarian 26.4% | HS 578T breast 76.2% | NCI/ADR-RES ovarian 37%
active: SR leukemia 9.18%

CN(C[C@@H]1COCCO1)S(=O)(=O)Nc1ccc2ccc3ncc(-c4cnn(C)c4)cc3c(=O)c2c1
inactive: SR leukemia 13.1% | RPMI-8226 leukemia 38.5% | OVCAR-8 ovarian 31.3% | OVCAR-5 ovarian 55.2% | OVCAR-4 ovarian 38.2% | IGROV1 ovarian 11.5% | OVCAR-3 ovarian 55.4% | NCI/ADR-RES ovarian 52.1%
active: SK-OV-3 ovarian 1.71%

CCCC(=O)OCC1OC(n2cnc3c(=S)nc[nH]c32)C(OC(=O)CCC)C1OC(=O)CCC (configuration not stated)
active: OVCAR-8 ovarian -8.32%
inactive: SR leukemia 24% | OVCAR-5 ovarian 46.2% | OVCAR-4 ovarian 31.3% | SK-OV-3 ovarian 21% | IGROV1 ovarian 14.7% | OVCAR-3 ovarian 22.7% | HS 578T breast 47.7% | NCI/ADR-RES ovarian 48.3%

CC(=O)OC1Oc2ccccc2-c2oc(=O)c(-c3cc4ccc(N(C)C)cc4oc3=O)cc21 (configuration not stated)
active: SR leukemia -19.9% | RPMI-8226 leukemia -20.5% | HS 578T breast -3.16%
inactive: OVCAR-8 ovarian 37.1% | OVCAR-5 ovarian 26.3% | OVCAR-4 ovarian 39.1% | SK-OV-3 ovarian 48.1% | OVCAR-3 ovarian 43% | NCI/ADR-RES ovarian 38.9%
